Measurements published in PubChem BioAssay.
Active and inactive are the calls of the source. How the calls were made is not given here.

These compounds were tested against Pantothenate synthetase (Mycobacterium tuberculosis (strain ATCC 25618 / H37Rv)) (UniProt P9WIL5) (assay: Recombinant Mtb pantothenate synthetase (PanC) inhibitors, coupled enzyme, confirmatory (AID 375;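 further: 0% = full reaction with vehicle and 100% = no enzyme background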)). Settings: coupled enzyme assay; at 10 µM, active compounds read high.
Sequence of Pantothenate synthetase (Mycobacterium tuberculosis (strain ATCC 25618 / H37Rv)) (P9WIL5 whole entry, looked up): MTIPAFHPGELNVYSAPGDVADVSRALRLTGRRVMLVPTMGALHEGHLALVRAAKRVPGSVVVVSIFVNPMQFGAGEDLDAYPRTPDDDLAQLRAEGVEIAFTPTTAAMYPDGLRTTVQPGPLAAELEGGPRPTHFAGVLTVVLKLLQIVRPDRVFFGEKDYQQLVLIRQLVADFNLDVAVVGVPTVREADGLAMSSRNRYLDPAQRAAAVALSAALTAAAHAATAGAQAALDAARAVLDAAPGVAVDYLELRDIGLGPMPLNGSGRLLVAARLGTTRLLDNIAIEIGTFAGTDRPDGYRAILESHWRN

Row | SMILES | inhibition
1 | COc1ccccc1NC(=O)C(C)NS(=O)(=O)c1ccc(F)cc1 (configuration not stated) | 0% (inactive)
2 | Cc1cccc(OCC(=O)N2CCN(C(=O)Cc3ccccc3)CC2)c1 | 1% (inactive)
3 | CC1(C)Cc2c(c(N3CCOCC3)nc3sc(C#N)c(N)c23)CS1 | 0% (inactive)
4 | O=C(CCN1CCN(C(=O)c2ccco2)CC1)Nc1ccc(F)cc1 | 2% (inactive)
5 | CC1CCN(C(=O)CSc2nnc(-c3cccnc3)n2C2CCCCC2)CC1 | 0% (inactive)
6 | Cn1c(=O)c2c(nc(SCC(=O)NCc3ccco3)n2C)n(C)c1=O | 0% (inactive)
7 | Cc1ccc2nc(NC(=O)Cn3cc4c(n3)CCCCC4)sc2c1 | 0% (inactive)
8 | C=CCN(CC=C)C(=O)c1ccncc1 | 0% (inactive)
9 | Cc1nnc(SCc2cnc(-c3ccccc3)o2)[nH]c1=O | 0% (inactive)
10 | CCSc1nc(O)c(C2OC(=O)c3c2ccc(OC)c3OC)c(=O)n1-c1ccccc1 (configuration not stated) | 0% (inactive)
11 | CN1C(=O)NC(NC(=O)C2CCCCC2)(C(F)(F)F)C1=O (configuration not stated) | 0% (inactive)
12 | COCCNC(=O)CSc1nc(-c2ccc(OC)c(OC)c2)cc(C(F)(F)F)n1 | 2% (inactive)
13 | CCC(C)NC(=O)c1cn(CC)c2ccc(S(=O)(=O)N(C)C)cc2c1=O (configuration not stated) | 0% (inactive)
14 | N/C(Cn1nnc(-c2ccccc2)n1)=N\O | 3% (inactive)
15 | CC(=O)NCc1ccc(C(=O)CSc2nnc(-c3ccncc3)n2Cc2ccccc2)o1 | 16% (inactive)
16 | O=C(CSc1nnc(-c2ccccc2Cl)n1Cc1ccco1)Nc1ccc2c(c1)OCCO2 | 2% (inactive)
17 | CCOC(=O)c1cccc(NC(=O)CSc2nnc(C3CCCCC3)n2C)c1 | 2% (inactive)
